Assay outcomes (PubChem)
Only some compounds are listed: those with a hit (about 1.8% of all), similar ones and a draw of the others.
PAD4 FP inh: human PAD4 inhibitors, primary screen, biochemical, fluorescence polarization, 1536-well format; Protein-arginine deiminase type-4 (Homo sapiens), Q9UM07; 330,000 tested, 0.41% active; inhibition, % at 6.36 µM; recombinant PAD4, RCA probe fluorescence polarization;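 active = percent inhibition above a cutoff equal to the mean of all tested compounds plus 3 SD, cut at about 15% in these data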
Target sequence (Q9UM07 whole entry, looked up): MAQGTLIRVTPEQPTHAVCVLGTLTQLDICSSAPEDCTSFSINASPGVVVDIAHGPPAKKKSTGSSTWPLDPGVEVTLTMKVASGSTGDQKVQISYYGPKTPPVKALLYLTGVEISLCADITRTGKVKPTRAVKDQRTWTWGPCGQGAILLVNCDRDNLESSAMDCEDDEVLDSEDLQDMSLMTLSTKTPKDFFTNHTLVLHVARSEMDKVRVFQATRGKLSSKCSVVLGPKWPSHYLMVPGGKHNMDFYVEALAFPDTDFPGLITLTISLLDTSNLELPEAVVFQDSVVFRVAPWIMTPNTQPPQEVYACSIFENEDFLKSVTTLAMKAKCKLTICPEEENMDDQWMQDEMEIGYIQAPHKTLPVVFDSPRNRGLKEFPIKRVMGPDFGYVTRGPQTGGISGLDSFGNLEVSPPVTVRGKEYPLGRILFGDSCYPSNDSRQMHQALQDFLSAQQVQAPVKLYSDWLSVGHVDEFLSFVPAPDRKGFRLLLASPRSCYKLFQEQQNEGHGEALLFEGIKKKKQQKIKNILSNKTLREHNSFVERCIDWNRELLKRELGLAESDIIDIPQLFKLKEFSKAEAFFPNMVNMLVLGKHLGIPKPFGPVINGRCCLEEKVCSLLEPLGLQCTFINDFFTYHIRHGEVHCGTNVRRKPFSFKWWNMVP
Fam108B inh: mouse Fam108B serine hydrolase inhibitors, primary screen, counter-screen for RBBP9 inhibitor project, biochemical, fluorescence polarization | AID 1947, 2009 | 300,000 tested, 0.33% active | recombinant Fam108B, FP-Rh probe fluorescence polarization | inhibition, % at 9.51 µM;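 active = inhibition above the screen mean inhibition plus 3 SD, computed separately per campaign, cut at about 18% in these data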;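 also: inhibitors lower polarization as less probe binds the enzyme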
LYPLA1 inh: LYPLA1 inhibitors, primary screen, counter-screen for PME1 inhibitor project, biochemical, fluorescence polarization, FP-Rh probe ABPP | Acyl-protein thioesterase 1 (Homo sapiens), O75608 | recombinant LYPLA1 | inhibition, % at 5.9 µM | 320,000 tested, 0.16% active | AID 2174, 2009;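 active = inhibition above the mean of all tested compounds plus 3 SD, set per campaign, cut at about 14% in these data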;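 also: inhibitors block serine hydrolase probe labeling of LYPLA1 so polarization falls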
PME-1 primary: PME-1 inhibitors via competitive probe labeling, primary screen, biochemical, fluorescence polarization, FP-Rh probe, HTS; recombinant PME-1; 320,000 tested, 0.53% active; inhibition, % at 5.9 µM; Protein phosphatase methylesterase 1 (Homo sapiens), Q9Y570;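 active = inhibition above the campaign mean of all compounds plus 3 SD, cut at about 26% in these data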;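 also: competitive labeling of PME-1 active site by serine hydrolase directed probe; inhibitors block probe labeling so polarization falls and inhibition rises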
LYPLA2 inh: LYPLA2 inhibitors, primary screen, counter-screen for PME1 inhibitor project, biochemical, fluorescence polarization, FP-Rh probe ABPP; recombinant LYPLA2; 320,000 tested, 0.38% active; AID 2177, 2009; inhibition, % at 5.9 µM;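 active = inhibition above the screen-wide mean plus 3 SD, limit set per campaign, cut at about 26% in these data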
GSTO1 inh: inhibitors of recombinant GSTO1, primary screen, counter-screen for RBBP9 inhibitor project, biochemical, fluorescence polarization | inhibition, % at 5.96 µM | 300,000 tested, 1.1% active | activity-based probe fluorescence polarization | AID 1974, 2009;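 active = inhibition above the campaign mean inhibition plus 3 SD, cut at about 35% in these data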
LYPLA2 confirm: LYPLA2 inhibitors, retest, confirmation, counter-screen for PME1 inhibitor project, biochemical, fluorescence polarization, FP-Rh probe ABPP | shares compounds with LYPLA2 inh | recombinant LYPLA2 | inhibition, % at 5.9 µM | AID 2232, 2010 | 1,100 tested, 72% active;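 active = mean inhibition across replicates above the hit cutoff set in the primary screen, cut at about 26% in these data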;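 also: blocked labeling of the enzyme by serine hydrolase FP-Rh probe lowers polarization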
LYPLA2 gel ABPP: LYPLA2 inhibitors in proteome, late-stage follow-up, gel-based competitive ABPP, fluorescence, assay provider; shares compounds with LYPLA2 inh; rhLYPLA2 in mouse brain proteome, gel ABPP FP-Rh; inhibition, % at 20 µM; 150 tested, 30% active; AID 652029, 2013;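 active = inhibition of LYPLA2 enzyme probe labeling above about 50%, limit read from the data; inactive = inhibition below that limit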;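 also: loss of FP-Rh probe labeling of the LYPLA2 gel band measured as band density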
Numbers stand for hits; – = inactive; · = not tested or not shown.

SMILES | PAD4 FP inh | Fam108B inh | LYPLA1 inh | PME-1 primary | LYPLA2 inh | GSTO1 inh | LYPLA2 confirm | others
CO/N=C/c1ccc(N2CCN(C(=O)c3cccc(C(F)(F)F)c3)CC2)c([N+](=O)[O-])c1 | – | – | – | – | 88 | – | 86
COc1ccc(N2CCN(C(=O)c3ccc(S(=O)(=O)NCc4ccco4)cc3)CC2)cc1 | – | · | – | – | 32 | · | 38
O=C(NNC(=O)c1cc2ccccc2oc1=O)c1ccccc1[N+](=O)[O-] | – | – | – | – | 27 | – | –
CCC(C(=O)Nc1cccnc1)n1c(=O)[nH]c2ccccc2c1=O (stereo not drawn) | – | – | – | – | – | – | ·
O=C(NCCS(=O)(=O)N1CCN(c2ccc(F)cc2)CC1)C12CC3CC(CC(C3)C1)C2 | – | – | – | – | – | – | ·
O=C(O)/C=C\C(=O)Nc1ccc(N2CCN(c3ccc(Cl)c(Cl)c3)CC2)cc1 | – | – | – | – | – | – | ·
O=C(OCc1ccc([N+](=O)[O-])cc1)c1cc(S(=O)(=O)N2CCCCC2)ccc1N1CCOCC1 | – | – | – | – | 27.5 | – | 32.8
COc1ccc(N2CCN(C(=O)c3ccc(NS(=O)(=O)c4ccccc4)cc3)CC2)cc1 | – | – | – | – | 37 | – | 34
Cn1c(=O)oc2cc(S(=O)(=O)N3CCC(C(=O)N4CCN(c5ccc(F)cc5)CC4)CC3)ccc21 | – | – | – | – | 44 | – | 39
COc1ccc(CCNCc2ccc(OCc3ccccc3)cc2)cc1 | – | – | – | – | 32 | – | 30
CN(C)S(=O)(=O)c1cc(NC(=O)c2cc(=O)[nH]c3ccccc23)ccc1Cl | – | – | – | – | – | – | ·
CC1(OC(=O)C2CCCC2)C(=O)C=C2C=C(c3ccsc3)N(Cc3ccc4c(c3)OCO4)C=C2C1=O (stereo not drawn) | – | – | – | – | – | – | ·
Clc1ccc2[nH]c3c(c2c1)CNCC3 | – | – | – | – | – | – | ·
Fc1cccc(Nc2nc3ccccc3n3nnnc23)c1 | – | – | – | – | – | – | ·
CCCC(=O)N(Cc1cc(=O)[nH]c2ccccc12)c1ccccc1 | – | – | – | – | – | – | ·
CN(Cc1ccc(C(F)(F)F)cc1)C(=O)c1ccc(Oc2ccccc2)cc1 | – | – | – | – | 29 | – | –
CN(C(=O)c1ccc(NC(=O)Cc2ccc(NC(=O)C3CCCN(C(=O)CCc4ccccc4)C3)cc2)cc1)C1CC1 (stereo not drawn) | – | · | – | – | 58 | · | 50 | LYPLA2 gel ABPP=–
Cc1cccc(NC(=O)CN2C(=O)S/C(=C\c3cc(C)n(C)c3C)C2=O)c1 | – | – | – | – | 57 | – | 77 | LYPLA2 gel ABPP=60
CCCCCCCCNC(C)C(O)c1ccc(SC(C)C)cc1 (stereo not drawn) | – | – | – | – | 40 | – | 46
COc1ccc(S(=O)(=O)N2CCC(C(=O)NC3CCCC3)CC2)cc1C | – | – | – | – | – | – | ·
COc1ccc(N2CCN(C(=O)c3cc4c(s3)CCCCC4)CC2)cc1 | – | · | – | – | 62 | · | 62 | LYPLA2 gel ABPP=–
O=C(C1CCN(c2ncnc3c2nc2n3CCCCC2)CC1)N1CCN(c2cccc(Cl)c2)CC1 | – | – | – | – | 34 | – | 26
Cc1ccccc1NNC(=O)C(=O)NNc1ccccc1C | – | – | – | – | – | – | ·
Cc1ccc(S(=O)(=O)N2CCCCC2)cc1NC(=O)C1CC(=O)N(c2ccc3c(c2)OCCO3)C1 (stereo not drawn) | – | – | – | – | – | – | ·
